PubChem BioAssay AID651718 (The Scripps Research Institute Molecular Screening Center, 2012)
Out of some 360,000 compounds screened, about 2,700 (0.75%) were called active. This is one part of a sample in which actives are shown more often than they occur. No stated cut-off is given here; in the data, active means inhibition above about 4.5%; inactive means the rest.

Test system: Methionine sulfoxide reductase A (Bos taurus)
Assay: bovine MsrA enzyme inhibitors, primary screen, biochemical, absorbance, HTS (AID 651718);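 further: 0% = vehicle wells with enzyme and 100% = reference inhibitor wells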
Settings: purified bovine MsrA, absorbance read-out; at 15.5 µM; hits give high values

| Compound | inhibition |
| --- | --- |
| Cc1cc2c(C)nc(N/N=C/c3ccccc3)nc2o1 | 3.05% (inactive) |
| NS(=O)(=O)c1ccc2nc(NC(=O)CS(=O)(=O)c3ccc(F)cc3)sc2c1 | 0.94% (inactive) |
| Cn1c(=NC(=O)c2cnccn2)sc2ccccc21 | 6.75% (active) |
| CCC1SC2=NCCN2C1(O)c1ccc(Cl)cc1 (stereo unspecified) | -0.53% (inactive) |
| Cc1ccc(Nc2cc(C)nc3c(C)ccc([N+](=O)[O-])c23)cc1 | -0.67% (inactive) |
| COc1ccc(/C=N/Nc2ncnc3sc4c(c23)CCCC4)cc1O | 4.5% (inactive) |
| CC1(C(=O)N/N=C/c2cc3c(cc2Br)OCO3)CC1(Br)Br (stereo unspecified) | 2.89% (inactive) |
| O=C(N[C@H](C(=O)N1CCC[C@H]1C(=O)NCCc1ccccc1Cl)c1ccccc1)c1ccccc1 | -1.55% (inactive) |
| COC(=O)c1ccc(CN2C(=O)[C@]3(OCCC=C[C@H]3C)c3c(Br)cccc32)cc1 | 1.8% (inactive) |
| O=C(NC(Cc1ccccc1)C(=O)O)/C(=C\c1ccccc1)NC(=O)c1ccco1 (stereo unspecified) | -0.85% (inactive) |
| Oc1cccc(CCc2ccccn2)c1 | -1% (inactive) |
| O=C(N/N=C/c1cccc(OC(=O)c2ccc([N+](=O)[O-])cc2)c1)c1cccnc1 | -0.13% (inactive) |
| N#Cc1cccc(C(=O)NCC2CCN(C(=O)C(=O)c3cc4ccccc4o3)CC2)c1 | 1.67% (inactive) |
| Nc1nc2c(ncn2[C@@H]2O[C@H](C(=O)N[C@@H](Cc3ccccc3)C(=O)NCc3ccccc3)[C@@H](O)[C@H]2O)c(=O)[nH]1 | -0.25% (inactive) |
| Cc1ccc(N)cc1CN1CCN(c2ncc(Cc3ccccc3)cn2)CC1 | -0.75% (inactive) |
| CC(=O)C1=C(O)C(=O)N(c2ccc(Br)cc2)C1c1ccc([N+](=O)[O-])cc1 (stereo unspecified) | 3.13% (inactive) |
| CNC[C@H](CC1CCCCC1)NC[C@H](NCCC1CCCC1)[C@H](C)O | 0.32% (inactive) |
| CN1CCCCC(NC(=O)C(C)(C)C)C1=O (stereo unspecified) | 0% (inactive) |
| CCCOC(=O)c1cc2ccccc2oc1=O | 13% (active) |

| Compound | inhibition |
| --- | --- |
| S=c1[nH]nc(-c2ccccc2)n1/N=C/c1c[nH]c2ccccc12 | 5.73% (active) |
| O=Cc1cn(-c2ccccc2)nc1-c1ccccn1 | 9.1% (active) |
| COCCN(CCOC)S(=O)(=O)NC[C@H]1O[C@@H](n2cnc3c(N)ncnc32)[C@H](O)[C@@H]1O | -0.9% (inactive) |
| CC1(C(=O)NS(=O)(=O)c2cccc(OC(F)F)c2)CCN1C(=O)C1CC1 (stereo unspecified) | 0.29% (inactive) |
| Cc1cc(Cl)ccc1OCc1nc(-c2ccncc2)no1 | 0.44% (inactive) |
| CCOC(=O)c1c(C)[nH]c(C)c1C(=O)CSc1nc(N)cc(N)n1 | 0.97% (inactive) |
| O=C(O)c1cccc(NC(=S)N/N=C/c2c[nH]c3ccccc23)c1 | 5.25% (active) |
| Cc1cc(C)cc(OCC(=O)NNC(=O)c2cc3ccccc3oc2=O)c1 | 0.25% (inactive) |
| CCN(CC)c1ccc(/C=N/NC(=O)CNC(=O)c2cccs2)cc1 | 4.8% (active) |
| CCc1n[nH]c(=S)n1/N=C/c1c[nH]c2ccc(Br)cc12 | 0.05% (inactive) |
| NC(=O)c1ccc(-c2csnn2)cc1 | 1.41% (inactive) |
| COc1cccc(/C(C)=N/Nc2ncc(Cl)cc2Cl)c1 | 5.21% (active) |
| CCCCCCCCN1C(=O)[C@@H](CC(=O)NCc2ccc(C)o2)C[C@@]2(C(=O)OC)C1=C[C@H](C(C)(C)C)O[C@@H]2C | -0.4% (inactive) |
| O=C1C=C(c2cccc(Cl)c2O)C[C@@H](c2ccc(F)cc2)C1 | -0.68% (inactive) |
| COc1cccc(-c2nn(C)c3sc(C(=O)N4CCN(c5ccccc5)CC4)cc23)c1 | 4.59% (active) |
| Cc1c(Cl)c([N+](=O)[O-])nn1Cc1ccc(C(=O)N/N=C\c2cc(Cl)ccc2O)o1 | 0.28% (inactive) |
| Nc1[nH]c(C(=O)c2ccccc2)c(-c2ccc(Cl)cc2Cl)c1C(=O)c1ccccc1 | -0.16% (inactive) |
| Clc1cccc2c1C1CC2CCN1Cc1ccccc1 (stereo unspecified) | -1.2% (inactive) |
| O=C(NCc1ccccc1)[C@H]1CCCN1C(=O)[C@H]1CCCN1C(=O)N1CCOCC1 | -0.41% (inactive) |

| Compound | inhibition |
| --- | --- |
| C/C(=N\NC(=O)COc1c(C)cccc1C)c1cccs1 | -0.04% (inactive) |
| CC(/C=N/NC(=O)c1cc(-c2ccc3ccccc3c2)n[nH]1)=C\c1ccco1 | 2.77% (inactive) |
| CC(C)c1ccc(/C=C2\NC(=O)NC2=O)cc1 | 1.9% (inactive) |
| CC(C(=O)NC1CCCC1)N1CCN(S(=O)(=O)c2ccccc2Cl)CC1 (stereo unspecified) | -0.92% (inactive) |
| CCc1nnc(NS(=O)(=O)c2ccc(NC(=S)NC(=O)/C=C/c3cccs3)cc2)s1 | 4.76% (active) |
| COCCCNC(=O)C[C@H]1C[C@@]2(C(=O)OC)C(=C[C@H](C(C)(C)C)O[C@@H]2C)N(Cc2ccc3c(c2)OCO3)C1=O | -0.56% (inactive) |
| Cc1cccc(N2CCN(c3ccc(C(N)=O)cc3[N+](=O)[O-])CC2)c1C | -0.25% (inactive) |
| CN1C(=O)C2CC(O)C(SC3CC4C(=O)N(C)C(=O)C4CC3O)CC2C1=O (stereo unspecified) | -0.2% (inactive) |
| O=S1(=O)c2c(cccc2N2CCCC2)O[C@H](COCc2ccccc2)CN1C1CC1 | 0.28% (inactive) |
| NC(=O)c1ccc(Nc2ccc3c(c2)CCC3)c([N+](=O)[O-])c1 | 13.9% (active) |
| COc1ccc(-c2ccc(OC(=O)NC3CCS(=O)(=O)C3)cc2)cc1 (stereo unspecified) | -0.4% (inactive) |
| Cc1c(C(=O)OCC(=O)N2CCCC2=O)oc2ccccc12 | -1.01% (inactive) |
| CCCCN(C(=O)COc1ccc(NC(C)=O)cc1)C1CCS(=O)(=O)C1 (stereo unspecified) | -0.22% (inactive) |
| Cc1ccc(/C=N/NC(=S)NC2CCCCC2)o1 | 4.73% (active) |
| CN[C@H]1C[C@H]2c3[nH]c4c(-c5ccccc5)cccc4c3CCN2C(=O)[C@H]1[C@H](C)O | 0.9% (inactive) |
| Cc1cc(NCc2ccco2)n2c(nc3ccccc32)c1C#N | -0.85% (inactive) |
| O=c1c(F)cn(C2CCCO2)c(=O)n1Cc1ccccc1Cl (stereo unspecified) | 0.2% (inactive) |
| CN1CCCc2nc(-c3ccccc3)ccc21 | -0.16% (inactive) |
